Assay outcomes deposited in PubChem by National Center for Advancing Translational Sciences (NCATS).
Lassa entry inh – blocks Lassa virus binding to or entry into cells. Lassa virus pseudotype entry inhibition, cell reporter. actives 1.2% (n = 300,000). Potency, µM (highest dose often 37.9 µM), for inactives: at the top dose activity change, negative = inhibition, hits mostly inhibitors; calls by dose curve; tested in HEK293 cells; further: potency means the concentration at half of the fitted maximal effect; nearly all actives have a fitted effect of over 50% in size
HCV inh – blocks hepatitis C virus. Huh7.5.1 HCVcc-Cre infection, luciferase reporter, 44 h. Potency, µM (series often up to 41.8 µM), without a hit: at the top dose activity change, negative = inhibition, actives largely listed as inhibitors. actives 3.4% (n = 340,000). AID 651820; active means well fitted inhibition curve with a large enough effect; inconclusive means small, poorly fitted or top-dose-only effect, or another doubt; inactive means no such curve, though single readings can be large or run the other way; further: potency means the concentration at half of the fitted maximal effect
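Seed cells (1,000/well) for 4 h; treat with compound and infect with HCVcc-Cre, moi about 0.5. Incubate 44 h, then detect luciferase activity.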
FMDV antiviral – antivirals against foot and mouth disease virus; FMDV antiviral cell-based qHTS; Potency, µM (doses to about 57.9 µM), without a hit: top-dose activity change, negative = inhibition, most hits filed as inhibitors; actives 1.2% (n = 410,000); AID 1159524; calls by dose curve; tested in HEK293T cells; further: read-out not given here; potency means the concentration at half of the fitted maximal effect; nearly all actives have a fitted effect of over 45% in size
Marburg entry inh – inhibitors of Marburg virus binding or cell entry | Marburg virus pseudotyped entry inhibition, cell reporter | Potency, µM (series often up to 37.8 µM), for inactives: at the top dose activity change, negative = inhibition, hits mostly inhibitors | actives 1.8% (n = 300,000) | AID 540276; calls by dose curve; tested in HEK293 cells; further: potency means the concentration at half of the fitted maximal effect
HCMV antiviral – inhibitors of human cytomegalovirus; HFF cells, HCMV-luciferase reporter, 72 h; hits give low values; activity change, negative = inhibition, % at 57.5 µM; actives 4.5% (n = 410,000); in the data active means activity change below about -60%; inconclusive means no clear call, values can overlap the other calls; inactive means above about -39%
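Two compound doses tested in HFFs infected with HCMV-luciferase, MOI 1 PFU/cell, 72 h at 37C. Lysate luminescence read with OneGlo; data normalized against buffer-only and 10uM Salinomycin inhibitor controls.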
Active calls of the source: *; ? = inconclusive; nt = no result given; [ ] = dose if it differs, or a comment. Shown are actives, neighbours in structure and some others; about 7.9% of the full set was active somewhere. On the % scale 0 is the no-effect control and ±100 the full control effect.

SMILES | Lassa entry inh | HCV inh | FMDV antiviral | Marburg entry inh | HCMV antiviral
CC(=O)[C@H]1CC[C@H]2[C@@H]3CC=C4C[C@@H](O)CC[C@]4(C)[C@H]3CC[C@]12C | nt | 9% | ? | nt | 0
CCOC(=O)c1c(C)[nH]c(NC(=O)NNC(=O)c2ccccc2Cl)c1C | nt | 11µM* | -20% | nt | -27
COc1cc(/C=C2\CCC(C3CCCC3)C2=O)cc(OC)c1OC (centres undefined) | 0%[46.1 µM] | -29% | 15% | ? | ?
COC(=O)c1ccccc1C(=O)N(Cc1cccnc1)CC1CCCN(C2CCCCC2)C1 (centres undefined) | nt | 11% | 2% | nt | -26
CCCC1=C(C(=O)OCC)C(/C=C/c2ccccc2)n2ncnc2N1 (centres undefined) | -19% | ? | -27% | 9.2µM* | 70
Cc1ccccc1-n1ncc2c(SCC(=O)NC3CCCC3)ncnc21 | nt | 4µM* | ? | ? | -72*
COc1ccc(/C=C/c2nc(S(=O)(=O)c3ccccc3)c(N(C)C)o2)cc1 | nt | 22µM* | -16% | nt | -9
CC(C)CNS(=O)(=O)c1ccc(CCC(=O)Nc2cc(Cl)ccc2Oc2ccccc2)cc1 | ? | ? | ? | -6%[46.1 µM] | 28
Cc1cc(=O)oc2c(C)c(OCC(=O)N3CCN(c4ccc(F)cc4)CC3)ccc12 | 2%[46.1 µM] | ? | -5% | ? | -17
Cc1cccc(C)c1NC(=O)CNC(=O)CNC(=O)c1ccc2ccccc2c1 | nt | nt | -2% | nt | 4
CCCC[C@H]1COCCS(=O)(=O)N1Cc1cccc([N+](=O)[O-])c1 | nt | -5% | -1% | nt | -100*
Cc1cc(-n2c(C)cc(C(=S)N3CCOCC3)c2C)ccc1Br | 0% | ? | ? | -38% | -66*
Cc1ccc(NC(=O)CN(C)CC(=O)Nc2cccc(F)c2)cc1S(=O)(=O)N1CCCCCC1 | ? | ? | 25µM* | ? | -66*
Cc1nc(SCC(=O)N2CCOCC2)c2c(C)c(C)sc2n1 | ? | -26% | -5% | -3%[46.1 µM] | -27
COc1ccc(OCCSc2nc(-c3ccccc3)cc(=O)[nH]2)cc1 | 12%[46.1 µM] | 6% | -16% | -1%[46.1 µM] | ?
CC(Oc1ccc2c(c1)c1ccnc3c4ccccc4c(=O)n2c13)C(=O)NCCN1CCOCC1 (centres undefined) | nt | 11µM* | -25% | nt | -90*
Cc1nn(-c2ccccc2)c2nc(-c3ccncc3)cc(C(=O)NCc3ccco3)c12 | -9% | ? | 10% | ? | 87
CC1=NOC(=O)/C1=C\c1ccc(-c2ccc(Cl)cc2Cl)o1 | ? | -17% | ? | 1% | -75*
O=C(Cc1ccccc1)NCC1COc2ccccc2O1 (centres undefined) | -2% | 18% | nt | -26% | 54
Cc1cnc(SCc2ccccn2)nc1C1CCCN(C(=O)c2coc3c2C(=O)CCC3)C1 (centres undefined) | nt | nt | -7% | nt | nt
CN(C)CC(C)(O)c1ccc2c(c1)CN(Cc1cccn1-c1cccnc1)CCO2 (centres undefined) | nt | nt | 9% | nt | nt
O=c1c2ccccc2oc2cc(OCc3cccc(F)c3)cc(O)c12 | 22% | 32% | -22% | -19% | 56
Cc1noc(C)c1COC(=O)c1cccc(S(=O)(=O)N2CCOCC2)c1 | -10% | ? | 0% | -7% | 4
Cn1ccsc1=NC(=O)c1ccccc1F | -2% | 9% | 44% | ? | -17
O=C(c1c(F)cccc1F)N1CCCC(c2nc(-c3ccc(Cl)cc3)no2)C1 (centres undefined) | nt | 11µM* | 1% | nt | -16
SMILES | Lassa entry inh | HCV inh | FMDV antiviral | Marburg entry inh | HCMV antiviral
Cc1ccccc1Oc1nc2c(C)cccn2c(=O)c1/C=C(\C#N)C(=O)NC1CCS(=O)(=O)C1 (centres undefined) | 13µM* | -22% | 20µM* | ? | 85
Nc1nc2c(ncn2[C@@H]2O[C@H](CNCc3ccc(Oc4cc(-n5cccn5)ncn4)cc3)[C@@H](O)[C@H]2O)c(=O)[nH]1 | nt | nt | -2% | nt | 30
COc1ccccc1CC(=O)Nc1ccc(-c2noc(COc3ccc(Cl)c(C)c3)n2)cc1 | ? | -14% | -23% | -25% | -67*
CCOC(=O)C1=C(C(=O)OCC)c2ccc(OC)c(OC)c2C1 | -29%[46.1 µM] | ? | 3% | ? | -3
Clc1ccc(OCCCCN2CCCCC2)cc1 | -18%[46.1 µM] | ? | -15% | ? | nt
COc1cc(OC)c(OC)cc1/C=N/Nc1ncnc2c1[nH]c1ccccc12 | -17% | 10µM* | -23% | ? | -7
O=C(c1ccco1)N1CCN(c2ncnc3c2[nH]c2ccc(Br)cc23)CC1 | ? | 11µM* | ? | ? | ?
Cc1cc(-c2csc(Nc3ccccn3)n2)ccc1F | ? | 6.3µM* | -33% | ? | 158
Cc1ccc(C)c(N/C(N)=N/c2nc(C)cc(C)n2)c1 | -14% | ? | ? | ? | -21
